The values below come from PubChem BioAssay (NCATS).

Values without a mark were called inactive. Inconclusive results are not listed. Active and inactive are the calls of the source. Unless noted, calls come from the whole dose curve; as a rule, active = well fitted curve in either direction with a large enough effect (not every such curve was filed as active); inconclusive = small, poorly fitted or top-dose-only effect, or another doubt; inactive = flat fitted curve, though single readings scatter.

The nature of assay [1]: AP1 Signaling Pathway (AID 357). Note: % is set by controls: 0 for no effect and ±100 for the full control effect. As to conditions: ME-180 AP-1-bla reporter, EGF-induced, beta-lactamase ratio, 5 h; at 17.2 µM (top of the series) unless noted. The method, boiled down: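 AP-1-bla ME-180 cells with beta-lactamase reporter under AP-1 response element, stimulated with EC50 EGF; compounds titrated, 5 hours at 37 degrees Celsius. CCF4 read at 460/530 nm ratio; positive and negative modulators judged by AC50.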

A short description of assay [2]: NFAT Signaling Pathway (AID 444).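 Note: carbachol stimulus at about its EC50 of 1 µM final; % is set by controls: 0 for no effect and ±100 for the full control effect.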 As to conditions: Jurkat NFAT-bla M1, carbachol, beta-lactamase ratio, 5 h; at 17.2 µM (top of the series) unless noted. The method, boiled down:
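Jurkat cells with NFAT-driven β-lactamase reporter and co-expressed M1 receptor, stimulated with carbachol (final 1 uM, ~EC50), compound titration, 5 h at 37 °C. CCF4 loaded 1 h at RT; 460/530 nm ratio gave %activity and AC50.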

A short description of assay [3]: Stat Signaling Pathway (AID 446).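 Note: ME-180 cervical cancer cells given 40 pM IL-6 alongside compound; SIE-controlled beta-lactamase reporter measured as 460/530 nm FRET emission ratio; % is set by controls: 0 for no effect and ±100 for the full control effect.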 Conditions: ME-180 (cervical carcinoma) SIE beta-lactamase reporter, IL-6 stimulated, 5 h; at 17.2 µM (top of the series) unless noted. The method, boiled down: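 Overnight-plated ME-180 cells bearing a STAT Inducible Element beta-lactamase reporter; 5 h co-exposure to compound and 40 pM IL-6; values normalized to 300 pM IL-6 and 125 nM JAK inhibitor controls.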

For assay [4], the target named is Glucocorticoid receptor (Homo sapiens) (UniProt P04150). The experiment in a line: GR-GFP Redistribution (AID 450;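 active = compounds whose dose series gives a full or clear partial fitted curve of increased nuclear translocation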; note: potency is the fitted concentration of half-maximal effect).
Chain of Glucocorticoid receptor (Homo sapiens) (P04150 whole entry, looked up): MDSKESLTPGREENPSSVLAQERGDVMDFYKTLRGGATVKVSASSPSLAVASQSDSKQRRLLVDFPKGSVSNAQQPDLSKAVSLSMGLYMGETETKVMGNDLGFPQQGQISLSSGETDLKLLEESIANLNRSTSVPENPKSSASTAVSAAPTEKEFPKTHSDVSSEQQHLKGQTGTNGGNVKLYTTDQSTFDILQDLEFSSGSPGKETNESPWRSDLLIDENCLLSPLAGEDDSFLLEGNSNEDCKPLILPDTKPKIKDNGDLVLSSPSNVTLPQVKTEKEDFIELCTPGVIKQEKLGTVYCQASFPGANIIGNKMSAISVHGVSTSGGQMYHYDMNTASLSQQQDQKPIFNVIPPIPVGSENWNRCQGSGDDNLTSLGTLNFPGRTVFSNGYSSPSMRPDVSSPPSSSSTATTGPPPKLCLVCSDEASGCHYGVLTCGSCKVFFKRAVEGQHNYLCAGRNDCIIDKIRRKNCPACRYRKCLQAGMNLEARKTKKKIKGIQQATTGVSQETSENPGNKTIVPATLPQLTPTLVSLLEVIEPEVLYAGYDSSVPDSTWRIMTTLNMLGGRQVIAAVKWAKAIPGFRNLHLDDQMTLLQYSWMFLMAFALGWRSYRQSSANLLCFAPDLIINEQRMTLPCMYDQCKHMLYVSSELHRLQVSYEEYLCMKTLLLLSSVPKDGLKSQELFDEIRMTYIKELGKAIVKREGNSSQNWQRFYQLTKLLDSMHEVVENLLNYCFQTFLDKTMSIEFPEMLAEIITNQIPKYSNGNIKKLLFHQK

Consider `Cc1ccc(C(C)C)c(OCCNc2nc3c(c(=O)n(C)c(=O)n3C)n2C)c1`, for which the activity change, negative = inhibition was -0.712% in assay [1] and 13.4% in assay [2]. For the same compound, the activity, negative = inhibition in assay [3] is -22.6%. Further, in assay [4], the Potency is more than 20.6 µM.

`CCN(CC)CCN1C(=O)C(O)=C(C(C)=O)C1c1ccc(OC)c(OC)c1` (centres undefined): the figures for the activity change, negative = inhibition in assay [1] and in assay [2] were 1.74% and 3.09%, respectively. In assay [3], the activity, negative = inhibition was -2.04%. The Potency in assay [4] is more than 20.6 µM.

Consider `O=C(O)c1ccnc(C(=O)O)c1`, for which the activity change, negative = inhibition in assay [1] is 8.01%; in assay [2] it was 0.361%. The activity, negative = inhibition in assay [3] is 10.5%. In addition, the Potency in assay [4] is more than 20.6 µM.

On to `COc1ccc2oc(=O)c(-c3nc(C)cs3)cc2c1`, for which the results for the activity change, negative = inhibition in assay [1] and in assay [2] were 19.7% and -8.83%, respectively. The activity, negative = inhibition in assay [3] was 17.3%. The Potency in assay [4] was more than 20.6 µM.

With `c1ccc(-c2nc(NCC3CCCO3)c3ccccc3n2)nc1` (centres undefined), the activity change, negative = inhibition in assay [1] was -1.55%; in assay [2], -27.7%. Besides, in assay [3], the activity, negative = inhibition is -6.67%. In addition, the Potency in assay [4] is more than 20.6 µM.

Consider `CCOC(=O)CSC1=C(C#N)C(c2ccc3c(c2)OCO3)CC(=O)N1` (centres undefined), for which the activity change, negative = inhibition in assay [1] is -5.02%; in assay [2] it was 4.11%. Further, the activity, negative = inhibition in assay [3] was 3.81%. Further, the Potency in assay [4] was more than 20.6 µM.

Turning to `Cc1ccc(C2/C(=C(\O)c3ccc4c(c3)OCCO4)C(=O)C(=O)N2CCCN(C)C)o1` (centres undefined), the figures for the activity change, negative = inhibition in assay [1] and in assay [2] were 1.54% and -21.4%, respectively. Besides, the activity, negative = inhibition in assay [3] was -1.3%. For the same compound, in assay [4], the Potency is more than 20.6 µM.

For `C=CCN=C(C)C1=C(O)CCC1=O`, the activity change, negative = inhibition is 23.8% in assay [1] and -7.26% in assay [2]. In assay [3], the activity, negative = inhibition is 20.3%. Besides, the Potency in assay [4] is more than 20.6 µM.

For the compound `CC1(C)Cc2c(sc3ncn4nnnc4c23)CO1`, the activity change, negative = inhibition in assay [1] was -0.575%; in assay [2], 0.343%. The activity, negative = inhibition in assay [3] was 2.69%. The Potency in assay [4] is more than 20.6 µM.

In the case of `C=C1[C@@H](C)C2[C@H](Cc3ccccc3)NC(=O)[C@]23OC(=O)CC[C@H](O)CCC[C@H](C)C/C=C/[C@H]3[C@@H]1O` (some centres undefined), the results for the activity change, negative = inhibition in assay [1] and in assay [2] were -80.8% (active) and -7.27%, respectively. In addition, the activity, negative = inhibition in assay [3] is -14.9%. Also, the Potency in assay [4] is more than 20.6 µM.

Regarding `COn1c(=S)[nH]c2ccccc2c1=O`, the activity change, negative = inhibition in assay [1] was 20.1%; in assay [2], 11.2%. Moreover, in assay [3], the activity, negative = inhibition is 8.68%. In assay [4], the Potency is more than 20.6 µM.

In the case of `CCCCOC(=O)CSC1=C(C#N)C(c2ccccc2OC)C(C#N)C(=O)N1` (centres undefined), the activity change, negative = inhibition in assay [1] was -23.2%; in assay [2] it was 20.9%. Further, the activity, negative = inhibition in assay [3] was -14%. For the same compound, the Potency in assay [4] was more than 20.6 µM.

For the compound `CC(C)CC(=O)Nc1ccccc1N1CCCC1`, the activity change, negative = inhibition in assay [1] was 8.1%; in assay [2] it was 8.79%. In addition, in assay [3], the activity, negative = inhibition was 0.417%. Besides, the Potency in assay [4] is more than 20.6 µM.

Turning to `O=C(Nc1ncccc1Cl)c1cccc(F)c1`, the activity change, negative = inhibition in assay [1] is 2.04%; in assay [2], 4.8%. Further, the activity, negative = inhibition in assay [3] is 8.27%. The Potency in assay [4] is more than 20.6 µM.

Take `COC(=O)C1C(=O)NCC1c1ccccc1` (centres undefined): the activity change, negative = inhibition in assay [1] was 9.38%; in assay [2], -1.78%. Moreover, the activity, negative = inhibition in assay [3] is 7.06%. Further, the Potency in assay [4] was more than 20.6 µM.

`COC(=O)CSc1nc(C)c(C(C)=O)cc1C#N`: the activity change, negative = inhibition in assay [1] was 4.99%; in assay [2], -0.342%. Further, the activity, negative = inhibition in assay [3] was 7.71%. Also, the Potency in assay [4] was more than 20.6 µM.

Take `CC(=O)C1=C(O)C(=O)N(c2ccc(S(N)(=O)=O)cc2)C1c1ccccc1F` (centres undefined): the activity change, negative = inhibition in assay [1] is -4.17%; in assay [2], 5.76%. The activity, negative = inhibition in assay [3] was -0.593%. The Potency in assay [4] is more than 20.6 µM.

As to `Cc1cc(=O)oc(C)c1C(=O)NC1CC(C)(C)NC(C)(C)C1`, the activity change, negative = inhibition in assay [1] is -2.44%; in assay [2], -3.93%. In assay [3], the activity, negative = inhibition was 0.837%. Moreover, the Potency in assay [4] was more than 20.6 µM.

Turning to `CC(C)(C)C1=Nn2c(nnc2-c2ccco2)SC1`, the activity change, negative = inhibition in assay [1] is 2.22%; in assay [2], 11.1%. The activity, negative = inhibition in assay [3] is 8.01%. Besides, the Potency in assay [4] is more than 20.6 µM.

In the case of `O=C(Oc1cccnc1)c1ccco1`, the values for the activity change, negative = inhibition in assay [1] and in assay [2] were 7.51% and 5.81%, respectively. In addition, in assay [3], the activity, negative = inhibition was 8.88%. In assay [4], the Potency was more than 20.6 µM.

In the case of `Cn1c(=O)c2c(nc(N3CCC(C(N)=O)CC3)n2CCSc2nc3ccccc3s2)n(C)c1=O`, the figures for the activity change, negative = inhibition in assay [1] and in assay [2] were -0.203% and -5.54%, respectively. Moreover, in assay [3], the activity, negative = inhibition was 1.48%. Moreover, the Potency in assay [4] is more than 20.6 µM.

Consider `CCOC(=O)COn1c(=O)c(-c2ccc(OC)c(OC)c2)[n+]([O-])c2ccccc21`, for which the activity change, negative = inhibition in assay [1] is -0.29%; in assay [2], -6.08%. Also, the activity, negative = inhibition in assay [3] was 4.19%. The Potency in assay [4] is more than 20.6 µM.

For the compound `COc1ccc(C2CC(C(F)(F)F)n3ncc(C(=O)NCC4CCCO4)c3N2)cc1OC` (centres undefined), the activity change, negative = inhibition in assay [1] is -0.991%; in assay [2], 3.91%. Also, in assay [3], the activity, negative = inhibition was -0.435%. Besides, in assay [4], the Potency was more than 20.6 µM.

For the compound `Cc1c2c([n+]3n1CCC3)CC(C)(C)CC2=O`, the activity change, negative = inhibition is 8.99% in assay [1] and -9.27% in assay [2]. In assay [3], the activity, negative = inhibition was 11.2%. Moreover, the Potency in assay [4] was more than 20.6 µM.

`CC12CN3CC(=O)N4CC5(C)CN(CC(C)(C4)C5=O)C(=O)CN(C1)CC(C)(C3)C2=O`: the activity change, negative = inhibition was -1.13% in assay [1] and 2.81% in assay [2]. In addition, the activity, negative = inhibition in assay [3] was 0.401%. For the same compound, the Potency in assay [4] is more than 20.6 µM.

On to `C/C(=N\O)C1(C)N(O)C(C)(C)C(c2ccco2)=[N+]1[O-]` (centres undefined), for which the activity change, negative = inhibition in assay [1] was 5.37%; in assay [2], 9.27%. The activity, negative = inhibition in assay [3] was 1.33%. The Potency in assay [4] is more than 20.6 µM.
